Assay outcomes from PubChem.
Shown are actives, neighbours in structure and some others; about 3.5% of the full set was active somewhere.
TWEAK-Fn14 inh – inhibitors of TWEAK-Fn14 signaling, primary screen, luciferase reporter cells, uHTS | TWEAK-stimulated Fn14 reporter cells, luciferase luminescence, 8 h | inhibition, % at 10 µM | 360,000 tested, 2% active; in the data active = inhibition above about 50%
HSP90 refold inh – HSP90 inhibitors, primary screen, cell lysate, luminescence. AID 1789, 2009. Heat shock protein HSP 90 (rabbit reticulocyte lysate; luciferase refolding). Rabbit reticulocyte lysate, luciferase refolding luminescence, 3 h. 290,000 tested, 0.91% active. inhibition, % at 5.6 µM;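 active = inhibition above the screen-wide mean plus 3 SD, computed separately per campaign, cut at about 16% in these data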;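 note: inhibitors lower the luminescence because luciferase stays unfolded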
TRAIL sens C8 – viability loss with TRAIL in NB7+C8 cells, primary screen, TRAIL sensitizer project, cell-based, ATPlite luminescence; 360,000 tested, 1% active; inhibition (viability loss, TRAIL sensitization), % at 10 µM; AID 624354, 2012;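 active = compounds causing at least 50% loss of cell viability in the single-dose screen, relative to plate controls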
TROY signal inh – inhibitors of TROY-driven NF-kB signaling, primary screen, Q293 LMP1-TROYcd cells, NF-kB luciferase, uHTS; Q293 LMP1-TROYcd NF-kB luciferase reporter, 4 h; inhibition, % at 10 µM; 360,000 tested, 0.98% active;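 active = compounds whose plate-normalised and pattern-corrected inhibition of the luciferase reporter signal at the single screening dose is 50% or more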
PPC-1+TRAIL kill – compounds killing PPC-1 cancer cells with TRAIL present, primary screen, TRAIL potentiator project, ATPLite luminescence, uHTS; PPC-1 cells + TRAIL, ATPLite viability luminescence; cell killing (% activity), % at 4 µM or 5 µM; 220,000 tested, 0.41% active; AID 1443, 2008;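 active = cell killing above 50% in the first pass at 4 µM, then a duplicate retest at 5 µM averaging 50% or more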
Platelet DG rel – inhibitors of platelet dense granule secretion, primary screen, cell-based, MLPCN, human platelets | 300,000 tested, 0.22% active | human platelet-rich plasma, SFLLRN dense granule ATP release, luminescence | inhibition, %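 (compounds screened at 7.5 µM in platelet-rich plasma)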;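 active = mean replicate score, as percent of positive control, at or above 50; inconclusive = mean below 50 but at least one replicate at or above 50; inactive = mean and every replicate below 50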
HSP90 confirm – HSP90 inhibitors, confirmation, cell lysate, luminescence; rabbit reticulocyte lysate, luciferase refolding luminescence, 3 h; inhibition, % at 5.9 µM; 2,300 tested, 64% active; AID 1846, 2009; shares compounds with HSP90 refold inh; in the data active = inhibition above about 18%
FLuc counter – firefly luciferase inhibitors, HSP90 counter-screen, confirmation, artefact control for HSP90 inhibitor project, biochemical, luminescence, triplicate | shares compounds with HSP90 refold inh | purified native firefly luciferase | inhibition, % at 5.9 µM | 2,300 tested, 48% active;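 active = inhibition above the mean inhibition of all tested sample wells plus 3 SD, cut at about 10% in these data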
Target sequence (P08659 whole entry, looked up): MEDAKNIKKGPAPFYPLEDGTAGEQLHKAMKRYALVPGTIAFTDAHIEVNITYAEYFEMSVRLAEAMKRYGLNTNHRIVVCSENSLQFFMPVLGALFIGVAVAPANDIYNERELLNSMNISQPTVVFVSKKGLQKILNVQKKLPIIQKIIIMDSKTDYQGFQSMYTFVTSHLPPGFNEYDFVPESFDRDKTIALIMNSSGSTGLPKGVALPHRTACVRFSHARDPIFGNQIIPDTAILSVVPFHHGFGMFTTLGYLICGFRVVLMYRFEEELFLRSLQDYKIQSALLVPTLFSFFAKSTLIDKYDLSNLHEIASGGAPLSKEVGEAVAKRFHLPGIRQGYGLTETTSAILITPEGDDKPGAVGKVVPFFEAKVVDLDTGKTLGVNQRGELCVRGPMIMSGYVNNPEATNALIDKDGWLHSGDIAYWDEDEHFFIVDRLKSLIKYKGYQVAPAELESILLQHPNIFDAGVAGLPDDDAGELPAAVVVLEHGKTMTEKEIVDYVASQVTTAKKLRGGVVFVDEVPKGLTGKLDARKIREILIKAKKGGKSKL
Of the large screens only hits and unclear results are named; the others gave an inactive call (follow-up assays come after a bar, where shown).

CCOC(=O)c1ccc(NC(=O)C2C3C=CC(O3)C2C(=O)O)cc1 (stereo not given)	HSP90 refold inh 35 (no result: TWEAK-Fn14 inh, TRAIL sens C8, TROY signal inh) | HSP90 confirm inactive | FLuc counter inactive
O=c1[nH]c(O)c(N=Nc2ccc3c(c2)OCCO3)c(=O)[nH]1	TWEAK-Fn14 inh 91, HSP90 refold inh 73, TROY signal inh 88 | HSP90 confirm 71 | FLuc counter 70
O=C(O)C1C2CCC(O2)C1C(=O)Nc1ccc(F)c(F)c1 (stereo not given)	none (no result: PPC-1+TRAIL kill)
COCCNC(=O)c1c(N)n(Cc2ccco2)c2nc3ccccc3nc12	none
COc1ccc(N=Nc2c(O)[nH]c(=S)[nH]c2=O)cc1	none
O=c1[nH]c(=O)n(-c2ccc(F)cc2)c(O)c1/C=C1\C=Nc2ccccc21	none (no result: PPC-1+TRAIL kill)
C=CCNC(=O)c1c(N)n(Cc2ccco2)c2nc3ccccc3nc12	none
C=CCn1c(O)c(/C(C)=N/N2CCN(C)CC2)c(=O)[nH]c1=O	HSP90 refold inh 22 | HSP90 confirm inactive | FLuc counter inactive
O=c1c2ccccc2nc(/C=C/c2ccc(F)cc2)n1-c1ccccn1	HSP90 refold inh 26, Platelet DG rel inconclusive (no result: TWEAK-Fn14 inh, TRAIL sens C8, TROY signal inh) | HSP90 confirm inactive | FLuc counter inactive
COC(=O)C[C@]1(C(=O)OC)CN(C#N)N(c2ccc(Cl)cc2)C12c1ccccc1-c1ccccc12	TWEAK-Fn14 inh 96, HSP90 refold inh 32, TRAIL sens C8 91, TROY signal inh 89 | HSP90 confirm 59 | FLuc counter inactive
OCC[n+]1c2ccccc2nc2ccc(N3CCOCC3)cc21	HSP90 refold inh 22 | HSP90 confirm 30 | FLuc counter 18
NN=C(N)N	none (no result: HSP90 refold inh, PPC-1+TRAIL kill, Platelet DG rel)
CN(C)C(=O)Oc1cccc(OCc2n(C)c3ccccc3[n+]2C)c1	none
COCCCn1c(N)c(C(=O)NCc2ccco2)c2nc3ccccc3nc21	HSP90 refold inh 21 (no result: TWEAK-Fn14 inh, TRAIL sens C8, TROY signal inh) | HSP90 confirm inactive | FLuc counter inactive
Cc1ccc(N2C(=O)NC(=O)/C(=C/C=C/c3ccco3)C2=O)cc1	Platelet DG rel inconclusive
CN(C(=O)c1ccc(Cl)nc1)C1(c2ccccc2Cl)CCCCC1=O (stereo not given)	none
CC(C)(C)OC(=O)c1c(N)n(Cc2ccco2)c2nc3ccccc3nc12	HSP90 refold inh 29 | HSP90 confirm inactive | FLuc counter inactive
COc1ccc(C2SCC(=O)Nc3c2c(C)nn3C2CCOC(C)(C)C2)cc1 (stereo not given)	HSP90 refold inh 20 | HSP90 confirm inactive | FLuc counter inactive
CCc1ccc(CNCCc2c[nH]c3ccccc23)cc1	HSP90 refold inh 19 (no result: PPC-1+TRAIL kill) | HSP90 confirm inactive | FLuc counter inactive
CSc1nc(N)c(N=Nc2ccc([As](=O)(O)O)cc2)c(=O)[nH]1	HSP90 refold inh 21 | HSP90 confirm 22 | FLuc counter inactive
CN(C)CCN=Cc1c(O)n(-c2cccc(C(F)(F)F)c2)c(=O)[nH]c1=O	none
O=C(c1ccco1)c1cn(Cc2ccccc2Cl)c2ccccc12	none
COc1ccc(OC)c(-n2c(O)c(C=Nc3c(C)n(C)n(-c4ccccc4)c3=O)c(=O)[nH]c2=O)c1	none
Cc1nn(C2CCOC(C)(C)C2)c2c1C(c1ccc3c(c1)OCO3)SCC(=O)N2 (stereo not given)	none
CC(=O)N1Cc2cnnn2-c2ccccc2C1(C#N)Cc1ccccc1 (stereo not given)	none (no result: HSP90 refold inh, PPC-1+TRAIL kill, Platelet DG rel)
CC(Cc1ccccc1)NC(=O)/C=C/C(=O)O (stereo not given)	none
C[n+]1c(-c2ccccc2)c2cc(N)ccc2c2ccc(N)cc21	HSP90 refold inh 39 (no result: PPC-1+TRAIL kill) | HSP90 confirm inactive | FLuc counter inactive
